PostGolgi yeast: growth inhibition of a yeast mutant, post-Golgi transport screen; post-Golgi transport phenotypic cell assay; inhibition, % at 10 µM; 0.9% of 98,000 active;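 further: yeast cells grown in 1536-well plates; yeast grown about 18 h at 30C before absorbance read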
CYP2C19 inh: blocks human cytochrome P450 2C19; P33261; CYP2C19 Supersomes, luciferin-H EGE luminescence, 30 min; inhibition, % at 5 µM; 21% of 96,000 active; AID 778;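 active means CYP2C19 inhibition above a set limit at 5 µM in the primary screen, cut at about 50% in these data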;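 further: plate controls were negative control wells for no effect and 2.5 mM tranylcypromine positive control for full effect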
Target sequence (P33261 whole entry, looked up): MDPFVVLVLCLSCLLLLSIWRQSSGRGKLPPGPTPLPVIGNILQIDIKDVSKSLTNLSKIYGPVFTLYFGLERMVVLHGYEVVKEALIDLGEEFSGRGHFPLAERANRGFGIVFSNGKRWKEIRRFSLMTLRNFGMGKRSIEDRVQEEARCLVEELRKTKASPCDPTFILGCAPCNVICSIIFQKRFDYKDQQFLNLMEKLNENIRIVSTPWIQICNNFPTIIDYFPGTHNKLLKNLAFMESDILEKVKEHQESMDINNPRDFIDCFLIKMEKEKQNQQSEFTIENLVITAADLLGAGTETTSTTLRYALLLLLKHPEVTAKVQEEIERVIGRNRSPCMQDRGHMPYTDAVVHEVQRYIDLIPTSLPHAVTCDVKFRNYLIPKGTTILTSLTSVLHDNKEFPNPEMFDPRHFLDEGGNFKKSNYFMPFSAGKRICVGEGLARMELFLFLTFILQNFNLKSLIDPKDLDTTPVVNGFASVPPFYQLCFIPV
CYP2C9 act: activators of human CYP2C9; recombinant CYP2C9, luciferin-H conversion, luminescence; active compounds read high; factor 1 = untreated enzyme, 0 = blocked; activation factor at 5 µM; 1.4% of 96,000 active; AID 1024;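 active means activation factor of 2 or more for CYP2C9 at a 5 µM dose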;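 further: 0 = sulfaphenazole-blocked wells and 1 = vehicle-only wells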
CYP2C9 inh: human CYP2C9 inhibition; CYP2C9 Supersomes, luciferin-H conversion, luminescence; inhibition, % at 5 µM; 20% of 96,000 active; AID 777;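 active means blocking of liver enzyme CYP2C9 beyond about 50% at 5 µM, limit read from the data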
CYP2C19 act: cytochrome P450 2C19 (human) activation. P33261. recombinant CYP2C19, luciferin-H EGE luminescence; active compounds read high; 0 = fully inhibited enzyme, 1 = untreated enzyme. activation factor at 5 µM. 96,000 tested, under 10 active. AID 1025;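 active means activation factor of at least 2 at 5 µM in the primary screen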;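 further: 0 = wells with 2.5 mM tranylcypromine and 1 = vehicle-only wells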
PostGolgi ctrl: growth of the yeast control strain, post-Golgi counter-screen. efflux-deficient yeast background strain, growth absorbance A615, 16 h. inhibition, % at 10 µM. 5% of 98,000 active
Starred values were filed as active, the others as inactive; . = no result shown. An excerpt weighted towards active compounds, which were near 32% of everything screened. Unless noted, no stated cut-off is given here; in the data, active means inhibition above about 30%; inactive means the rest.

SMILES | PostGolgi yeast | CYP2C19 inh | CYP2C9 act | CYP2C9 inh | CYP2C19 act | PostGolgi ctrl
COc1cc(C(=O)NCc2ccc3c(c2)OCO3)ccc1OCc1c(C)noc1C | 0 | 5 | 0.6 | 38 | 1 | 11
Nc1cc(C2CCCC2)nn1-c1ccccc1 | -4 | 92* | 0.7 | 35 | 0.1 | 2
CC12C(=O)N(CCC(=O)O)C(=O)C1C1C=CC2C1 (stereo not given) | 13 | 7 | 1 | 2 | 0.9 | -13
O=C(O)CC(Cc1ccccc1)c1ccc2c(c1)OCO2 (stereo not given) | 7 | 18 | 0.9 | 11 | 0.8 | -7
CS(=O)(=O)N(CC(=O)Nc1ccccc1Sc1ccccc1)c1ccc(F)cc1 | -2 | 28 | 0.4 | 61* | 0.7 | 54*
COC(=O)c1ccccc1NC(=O)C1CCCN(S(=O)(=O)c2ccccc2)C1 (stereo not given) | -7 | 43 | 0.7 | 33 | 0.6 | 41*
COc1ccc2c(c1)c(=O)oc1cc(OCC(=O)NC3CC3)ccc12 | 10 | 60* | 0.8 | 15 | 0.4 | -6
CCc1ccc(NS(=O)(=O)c2ccc(OC)c(C)c2)cc1 | -10 | 78* | 0.2 | 80* | 0.2 | 36*
COc1ccc(S(=O)(=O)N(C)C2CCN(C)CC2)cc1 | -2 | 20 | 1 | 0 | 0.8 | 15
COc1ccc2c3c(cccc13)OCC2=O | 7 | 51* | 0.6 | 40 | 0.5 | -1
O=C1c2ccccc2-c2onc3ccc(NCc4ccco4)c1c23 | -5 | 55* | 0.1 | 88* | 0.4 | 34*
O=C(CCSc1nnc(-c2ccncc2)o1)Nc1ccccc1 | 1 | 86* | 0.2 | 85* | 0.1 | 3
O=C(NCc1ccccc1)N1CCN(c2ccc(Cl)c(Cl)c2)CC1 | -2 | -3 | 0.8 | 22 | 1 | 11
C=CCN1C(=O)C2C(C(=O)NCc3ccccc3)C3(C)C=CC2(O3)C1C(=O)NC(C)(C)C (stereo not given) | 4 | -11 | 1 | -4 | 1.1 | 5
Cc1cc(N2CCCCC2)nc(SCC(=O)c2ccccc2)n1 | 1 | 25 | 0.7 | 26 | 0.8 | 23
O=C(NC1CCCCCC1)c1ccc(CN2CCOCC2)cc1 | 22 | 6 | 0.9 | 12 | 0.9 | 15
COc1ccc(NS(=O)(=O)c2ccc(OC)c(OC)c2)cc1OC | 2 | . | . | . | . | 7
CCOCCCn1c(=S)[nH]c2cc(C(=O)N3CCN(C)CC3)ccc2c1=O | -3 | -5 | 0.9 | 5 | 1.1 | 7
CC1Cc2ccccc2N1C(=O)CCS(=O)(=O)c1cccs1 (stereo not given) | 13 | 52* | 0.8 | 23 | 0.5 | -9
COC(=O)c1[nH]cnc1C(=O)c1ccccc1 | 0 | -2 | 1.1 | -9 | 1 | 6
CC1Cc2ccccc2N1S(=O)(=O)c1cccc(C(=O)NCCCO)c1 (stereo not given) | 5 | 52* | 0.6 | 36 | 0.5 | -2
Nc1c(-c2cccc(Cl)c2)cnn1-c1cccc(C(F)(F)F)c1 | -5 | 24 | 1.3 | -25 | 0.8 | 13
COc1ccc(-c2noc(CCC(=O)N(C)c3cccc(C)c3)n2)cc1 | -10 | 89* | 0.2 | 83* | 0.1 | 11
CNS(=O)(=O)c1cc(OC)ccc1OC | 2 | 8 | 0.9 | 12 | 0.9 | 15
Cc1ccc(/C=C/c2nnc(-c3cccs3)o2)cc1 | -3 | 18 | 0.6 | 35 | 0.8 | 2
O=C(CN1CCN(C2CCCCC2)CC1)NCCC1=CCCCC1 | -3 | 16 | 0.8 | 21 | 0.8 | 9
COP(=O)(/C=C/c1ccccc1)C(O)c1ccc(F)cc1 (stereo not given) | 4 | 29 | 1.2 | -19 | 0.7 | 10
CCN(CC)C(=O)c1ccc(COc2ccccc2Cl)cc1 | -7 | 38 | 1.1 | -9 | 0.6 | 17
O=C(Nc1ccccc1C(=O)NCc1ccccc1)c1ccccc1 | -4 | 16 | 0.5 | 54* | 0.8 | 16
O=C(Nc1ccc(NC(=O)C2CCCCC2)nc1)c1ccco1 | 4 | 61* | 0.7 | 32 | 0.4 | 4
